In the supplement of paper PMC11865577:
Structures can show the parent of a compound that is named as a salt.

The molecules below were run on hsa-mir-221 loop (assay: normalised indicator fluorescence (fraction of RNA + indicator signal without compound); higher = less displacement of indicator (weaker competition)). Conditions: compound concentration: 5 uM; 30 min; indicator: TO-PRO-3 0.5 uM; RNA concentration: 0.5 uM.
Procedure, shortened: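 For the displacement screen, RNA and a TO-PRO-1 or TO-PRO-3 indicator were held in 20 mM phosphate pH 7.0 with 20 mM NaCl and 80 mM KCl in 96-well plates. After adding 0.25 μL of each 1 mM DMSO stock (about 5 uM final) and waiting 30 min, fluorescence was measured on an Infinite 200 PRO with excitation at 485 or 620 nm. Each value is the mean of two independent experiments, expressed as blank-subtracted indicator fluorescence relative to the no-compound RNA-plus-indicator signal.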

Row | Compound | normalised indicator fluorescence
1 | CC(=O)Oc1c(C)c(C)c2c(c1C)CCC(C)(CCC[C@H](C)CCC[C@H](C)CCCC(C)C)O2 (stereo not given in full) [Vitamin E Acetate] | 1.05
2 | COc1nccnc1NS(=O)(=O)c1ccc(NC(=O)/C=C/c2ccc([N+](=O)[O-])s2)cc1 [Necrosulfonamide] | 1.08
3 | CN(NC(=O)CC(=O)NN(C)C(=S)c1ccccc1)C(=S)c1ccccc1 [Elesclomol] | 0.964
4 | O=c1ccc2ccc(O)cc2o1 [7-Hydroxycoumarin] | 1.01
5 | O=C(O)/C=C/c1ccc(Cn2ccnc2)cc1 [Ozagrel hydrochloride] | 0.921
6 | Fc1ccc(-c2nc3n(c2-c2ccncc2)CCS3)cc1 | 1.13
7 | O=[N+]([O-])c1ccc(-c2nc(-c3ccc(F)cc3)c(-c3ccncc3)[nH]2)cc1 | 1.03
8 | OC[C@H]1O[C@@H](Oc2ccc(O)cc2)[C@H](O)[C@@H](O)[C@@H]1O [Arbutin] | 1.04
9 | COc1ccc(O)cc1 [4-Methoxyphenol] | 1.04
10 | CCNC(=O)c1noc(-c2cc(C(C)C)c(O)cc2O)c1-c1ccc(CN2CCOCC2)cc1 [Luminespib] | 1.05
11 | O=c1cc(-c2ccc(O)cc2)oc2cc(O)cc(O)c12 [Apigenin] | 1.03
12 | O=C1O[C@H]([C@@H](O)CO)C(O)=C1O [L(+)-Ascorbic acid] | 1.11
13 | O=c1ncn2nc(Sc3ccc(F)cc3F)ccc2c1-c1c(Cl)cccc1Cl [Neflamapimod] | 1.22
14 | Cc1cccc(CC(=O)N2CCc3c2ccc(-c2cn(C)c4ncnc(N)c24)c3F)n1 | 1.01
15 | CC(=O)O[C@H]1C[C@@]2(C)[C@@H](C[C@@H](O)[C@H]3[C@@]4(C)CC[C@@H](O)[C@@H](C)[C@@H]4CC[C@@]32C)/C1=C(\CCC=C(C)C)C(=O)O [Sodium fusidate] | 1.03
16 | CC(=O)CCCCn1c(=O)c2c(ncn2C)n(C)c1=O [Pentoxifylline] | 1.02
17 | Cc1c(C)c2c(c(C)c1O)CC[C@@](C)(CCC[C@H](C)CCC[C@H](C)CCCC(C)C)O2 [Vitamin E] | 1.07
18 | O=C(NC(Cc1cc(=O)[nH]c2ccccc12)C(=O)O)c1ccc(Cl)cc1 (stereo not given) [Rebamipide] | 1.04

Row | Compound | normalised indicator fluorescence
19 | NC(=O)c1ccc(N(C(N)=O)c2c(F)cccc2F)nc1-c1ccc(F)cc1F | 0.999
20 | CC(C)OC(=O)CCC/C=C\C[C@@H]1[C@@H](CC[C@@H](O)CCc2ccccc2)[C@H](O)C[C@@H]1O [Latanoprost] | 1.05
21 | CCCC(C(=O)OCCN(CC)CC)(c1ccccc1)c1ccccc1 [Proadifen hydrochloride] | 1.05
22 | COC1=C2C[C@@H](C)C[C@H](OC)[C@H](O)[C@@H](C)/C=C(\C)[C@H](OC(N)=O)[C@@H](OC)/C=C\C=C(/C)C(=O)NC(=CC1=O)C2=O [Geldanamycin] | 1.09
23 | COc1ccc(C(=C2C(=O)Nc3ccccc32)c2ccc(OC)cc2)cc1 | 1.09
24 | O=C1C[C@@H](c2ccc(O)cc2)Oc2cc(O)cc(O)c21 [Naringenin] | 0.975
25 | [I-].[K+] [Potassium iodide] | 1.03
26 | CO[C@H]1/C=C/O[C@@]2(C)Oc3c(C)c(O)c4c(c3C2=O)C2=NC3(CCN(CC(C)C)CC3)NC2=C(NC(=O)/C(C)=C\C=C\[C@H](C)[C@H](O)[C@@H](C)[C@@H](O)[C@@H](C)[C@H](OC(C)=O)[C@@H]1C)C4=O [Rifabutin] | 1.01
27 | O=C(O)/C=C/c1ccc(Cn2ccnc2)cc1 [Ozagrel] | 1.05
28 | CC1(C)OC(=O)C=C[C@]2(C)[C@H]3CC[C@@]4(C)[C@H](c5ccoc5)OC(=O)[C@H]5O[C@]54[C@]3(C)C(=O)C[C@@H]12 [Obacunone] | 1.07
29 | NNC(=O)c1ccncc1 [Isoniazid] | 1.01
30 | CC1=NN(c2ccccc2)C(=O)C1 [Edaravone] | 1.04
31 | CC(C)(O)[C@@H]1CC[C@](C)([C@H]2[C@@H](O)C[C@@]3(C)[C@@H]4C[C@H](O)[C@H]5C(C)(C)[C@@H](O[C@@H]6OC[C@@H](O)[C@H](O)[C@H]6O[C@@H]6O[C@H](CO)[C@@H](O)[C@H](O)[C@H]6O)CC[C@@]56C[C@@]46CC[C@]23C)O1 [Astragaloside III] | 1.07
32 | O=C(Nc1ccc2[nH]nc(-c3ccncc3)c2c1)[C@@H]1CCN(CC(=O)N2CCN(c3ccc(-c4ncccn4)cc3)CC2)C1 | 1
33 | O=C(COc1ccc(Cl)cc1)NC1CCC(NC(=O)COc2ccc(Cl)cc2)CC1 (stereo not given) | 1.01
34 | Oc1cc(O)c2c(c1)O[C@H](c1ccc(O)c(O)c1)[C@@H](O)C2 [Cianidanol] | 1.07
35 | C[C@@H]1O[C@@H](O[C@@H]2[C@@H](O)[C@H](OCCc3ccc(O)c(O)c3)O[C@H](CO)[C@H]2OC(=O)/C=C/c2ccc(O)c(O)c2)[C@H](O)[C@H](O)[C@H]1O [Verbascoside] | 0.949
